Compound activity (PubChem BioAssay)
Rows were chosen to be rich in hits. Some 2.8% of all compounds tested hit in one or more screens of this group.
SKKanGAS inh – inhibitors of SKKanGAS S. pyogenes growth in kanamycin (SK-promoter or general growth effect). BacTiter-Glo, 6 h. inhibition, % at 7.5 µM. hit rate 1.3% among 300,000. AID 1662;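 active = mean replicate score, as percent of positive control median, at least 50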;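 also: strain carries kanamycin resistance gene driven by streptokinase promoter and grows in 40 µg/ml kanamycin; loss of luminescence reflects streptokinase promoter inhibition or plain growth inhibition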
PP1 counter – counter-screen for PP5 inhibitors: inhibitors of human PP1-alpha; P62136; purified PP1alpha, OMFP fluorescence; inhibition, % at 6.7 µM; hit rate 0.9% among 320,000; AID 2235;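 active = inhibition above the mean inhibition of all tested compounds plus 3 SD, computed separately for each screening campaign, cut at about 15% in these data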
IDE inh – inhibits human insulin-degrading enzyme in HEK cells; P14735; FAbetaB cleavage, fluorescence polarization; inhibition, % at 5.59 µM; hit rate 0.41% among 320,000;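 active = percent inhibition above the average of all tested compounds plus 3 SD, set per screening campaign, cut at about 16% in these data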;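 also: IDE supplied by intact live HEK cells; FP after avidin binding of uncleaved biotin substrate so inhibition keeps polarization high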
PP5 primary – blocks human protein phosphatase 5 activity; inhibition, % at 6.7 µM; purified PP5c, OMFP substrate fluorescence; hit rate 0.18% among 320,000; AID 1987; P53041;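 active = inhibition above the campaign's mean inhibition across all tested compounds plus 3 SD, cut at about 9.5% in these data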
IDE cell activ – activators of human insulin-degrading enzyme in cells. P14735. HEK cells, FAbeta-B cleavage, fluorescence polarization; 0% vehicle, 100% cell-free pure enzyme wells. activation, % at 5.96 µM. hit rate 0.073% among 340,000. AID 493087;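 active = activation above the mean of all tested compounds plus 3 SD, set per screening campaign, cut at about 17% in these data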
Granule exo inh – lytic granule exocytosis inhibition. inhibition, % at 10 µM. AID 651702. hit rate 0.66% among 360,000. TALL-104 LAMP-1 surface exposure, flow cytometry; cells stimulated with thapsigargin and PMA;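 active = inhibition above about 55%, limit read from the data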
PP1 confirm – confirmation of human PP1 phosphatase inhibitors; inhibition, % at 6.7 µM; purified PP1alpha, OMFP substrate fluorescence; shares compounds with PP1 counter; hit rate 52% among 1,900;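 active = mean PP1 inhibition above a set limit taken from the earlier primary screen, cut at about 15% in these data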
PP5 inh counter – inhibits human PP5 phosphatase in PP1 counter-screen. purified PP5c, OMFP fluorescence. shares compounds with PP1 counter. inhibition, % at 6.7 µM. AID 2360. hit rate 4% among 1,900;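 active = mean PP5 inhibition over triplicate wells above about 9.5% taken from the earlier PP1 screen, limit read from the data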
Hits are given with their value; . = inactive; / = no result shown.

SMILES	SKKanGAS inh	PP1 counter	IDE inh	PP5 primary	IDE cell activ	Granule exo inh	PP1 confirm	PP5 inh counter
CCC(c1nnnn1-c1ccc2c(c1)OCCO2)N1CCN(c2ccc(C(F)(F)F)cc2[N+](=O)[O-])CC1 (stereo not given)	/	/	/	/	/	.	/	/
Cc1cc(C(=O)N2CCCC(Nc3ccc(C(C)C)cc3)C2)nn1C (stereo not given)	.	47	.	.	.	.	.	.
COc1ccc(Nc2nccc(-c3ccc(C#N)cc3)n2)cc1	.	20	.	.	.	.	.	.
C/C(=N/O)c1ccccn1	.	36	.	.	.	.	.	.
c1ccc(-c2nc(N3CCCCCC3)c3ccccc3n2)nc1	109	27	.	.	.	.	26	.
O=C(NCc1ccccc1)c1nc2c(nnn2Cc2cccc(Cl)c2)c(=O)[nH]1	.	21	.	.	.	.	.	.
COCCN(CCOC)Cc1cc(=O)oc2cc3c(cc12)CCC3	.	.	.	.	.	.	/	/
CNC(=S)NN=C(C)CCCC(C)=NNC(=S)NC	/	/	/	/	.	.	/	/
Cc1ccc2ccccc2[n+]1CCCS(=O)(=O)[O-]	.	.	.	.	.	.	/	/
COc1ccc(C2CC(c3ccccc3)=NN2C(=O)COC(=O)c2cc(S(=O)(=O)N3CCOCC3)ccc2Cl)cc1 (stereo not given)	.	20	.	.	.	.	.	.
CC1(C(=O)NS(=O)(=O)c2ccc(F)cc2F)CCN1C(=O)CC1CCCCC1 (stereo not given)	/	/	/	/	/	.	/	/
COc1ccc(C[C@H]2CN3C(=NC[C@@H]3Cc3ccccc3)N2CCNC(=O)c2ccc(C)c(Br)c2)cc1	.	22	.	.	.	.	.	.
O=c1c2ccccc2c(C=Nc2cccc(S(=O)(=O)NC3=NCCCCC3)c2)c(O)n1Cc1ccccc1	.	19	.	.	.	.	.	.
COc1ccc(/C=C2\CC/C(=C\c3ccc(OC)c(OC)c3)C2=O)cc1OC	.	.	.	.	.	.	/	/
O=C(CC[C@H]1O[C@@H](n2ccc(=O)[nH]c2=O)[C@H](O)[C@@H]1O)NC1CCN(Cc2ccccc2)C1 (stereo not given in full)	/	/	/	/	/	.	/	/
Cn1c(=O)c(C(=O)Nc2ncccc2O)c(O)c2ccccc21	.	28	.	.	.	.	30	.
O=C(Nc1nc(-c2ccccn2)cs1)c1ccc(Cl)s1	102	31	.	.	.	.	29	.
CCOC(=O)C1CCN(C(=O)C2CCCN(S(=O)(=O)c3ccc(OCC)c(Cl)c3)C2)CC1 (stereo not given)	.	.	.	.	.	.	/	/
COc1ccc(CNC(=S)Nc2cc(OC)ccc2OC)cc1	.	63	.	.	.	.	.	.
CC1=NN(c2ccc(C(=O)O)cc2)C(=O)/C1=C\c1ccc(OC(=O)c2cccs2)cc1	/	29	.	.	.	.	18	.
COc1ccc([N+](=O)[O-])cc1NCc1ccccc1C	.	.	.	.	.	.	/	/
CC1CCCN(S(=O)(=O)c2ccc(S(=O)(=O)N3CCC4(CC3)OCCO4)cc2)C1 (stereo not given)	.	.	.	.	.	.	/	/
NC(=O)CC(NC(=O)c1ccc(Br)cc1)c1ccc(NCc2ccc(F)cc2)c([N+](=O)[O-])c1 (stereo not given)	.	19	.	.	.	.	26	.
Brc1cc2ccccc2[n+](Cc2ccccc2)c1	.	.	.	.	.	.	/	/
C#CCOCCOCCOCCNc1nc(N2CCN(C(=O)CCCCCCCCCCNC(=O)[C@H](CCCCN)n3cc(CCO)nn3)CC2)nc(N2CCN(C(=O)CCCCCCCCCCNC(=O)[C@H](CCCN=C(N)N)n3cc(C[C@@H](C)CC)nn3)CC2)n1	/	45	.	.	40	.	44	.
SMILES	SKKanGAS inh	PP1 counter	IDE inh	PP5 primary	IDE cell activ	Granule exo inh	PP1 confirm	PP5 inh counter
COc1ccc(NCc2nnc(SCC(=O)Nc3nc(-c4ccccc4)cs3)n2-c2ccccc2)cc1	.	32	.	.	.	.	26	.
CN1CCN(c2ccccc2NC(=O)c2ccc(Br)o2)CC1	.	.	.	.	.	.	/	/
COc1ccccc1NC(=O)c1cccc2c(Br)cccc12	.	.	.	.	.	.	/	/
COc1cccc(/C=N/Nc2ncnc3scc(-c4ccccc4)c23)c1O	82	26	.	.	.	.	32	.
O=C(COc1ccc(F)cc1Cl)Nc1nc(-c2ccccn2)cs1	110	42	.	.	.	.	43	.
CN(C)CCNc1nc(Oc2cccc(F)c2)c2sccc2n1	/	/	/	/	/	.	/	/
COc1cc(/C=C2\SC(=Nc3ccccc3)N(CCc3c[nH]c4ccccc34)C2=O)ccc1OC(C)C(=O)O (stereo not given)	54	18	.	.	.	.	.	.
O=C(Nc1cccc(Oc2ccccc2)c1)C1Cc2c(-c3ccccc3)ccnc2O1 (stereo not given)	/	/	/	/	/	.	/	/
C=CCOc1ccc(/C=N/n2nnnc2N)cc1OC	.	.	.	.	.	.	/	/
Cc1ccc(S(=O)(=O)N2C[C@H]3C(=O)C[C@@H](c4cccc(Cl)c4)N(S(=O)(=O)c4ccc(C)cc4)[C@H]3C[C@H]2c2ccc(Cl)cc2)cc1	/	/	/	/	/	.	/	/
CCOC(=O)c1ncccc1NC(=O)CC(=O)Nc1cccnc1C(=O)OCC	.	27	.	.	/	.	.	.
C#CCOCCOCCOCCNc1nc(N2CCN(C(=O)CCCCCCCCCCNC(=O)[C@H](CCCCN)n3cc(CCCC(=O)O)nn3)CC2)nc(N2CCN(C(=O)CCCCCCCCCCNC(=O)[C@H](CCCN=C(N)N)n3cc(C[C@@H](C)CC)nn3)CC2)n1	.	42	.	.	26	.	.	.
O=[N+]([O-])c1ccc(CN2CC(N3CCC(Cc4ccccc4)CC3)CS2(=O)=O)cc1 (stereo not given)	/	/	/	/	/	.	/	/
CN(C)S(=O)(=O)c1ccc2c(c1)nc(CCC(=O)NCC(=O)Nc1ccc(F)c(F)c1F)n2C	/	/	/	/	/	.	/	/
CCOC(=O)c1cnc(-n2nc(C)cc2C)nc1NCCc1ccccc1	.	57	.	.	.	.	51	.
CC(=O)c1sc2nc(-c3cccs3)ccc2c1N	.	.	.	.	.	.	/	/
Cc1cc(C)nc(SCC(=O)NC2CCCCC2C)n1 (stereo not given)	.	.	.	.	.	.	/	/
Cc1cc(C)c(OCC(=O)NCC2CCCO2)c(C)c1 (stereo not given)	.	42	.	.	.	.	.	.
CC(=O)NC(CCc1ccc(Cl)c(Cl)c1)c1cccc(O)c(=O)c1 (stereo not given)	/	/	/	/	/	.	/	/
COc1ccc(C(=O)/C=C/Nc2cccc(C)n2)cc1OC	.	35	.	.	.	.	.	.
COc1ncccc1C(=O)N1CCCC(N2CCN(c3cccc(Cl)c3)CC2)C1 (stereo not given)	.	49	.	.	.	.	.	.
CCOC(=O)Cn1c(=NC(=O)c2sc3ccccc3c2Cl)sc2cc(S(N)(=O)=O)ccc21	.	30	.	.	.	.	31	.
COc1ccc(C(=O)Nc2ccc3oc(-c4cccnc4)nc3c2)cc1OC	.	.	.	.	.	.	/	/
O=C(NC1CCN(Cc2ccccc2)CC1)c1cc(S(=O)(=O)N2CCOCC2)ccc1Cl	/	/	/	/	.	.	/	/
Cc1cc(C)cc(OCC(=O)Nc2ccc(N3CCCC3)cc2)c1	.	19	.	.	.	.	.	.
